Results as given in the supplement of paper PMC6555819.

Assays:
Assay in all cases: PBM binding z-score (relative to random genomic background probes); higher = stronger binding; sequences stand for … in GC…GCGATTGACAGCGTAGAATGAAGG
[1] = tested on: FXR:RXRa (NR concentration 270 nM, RXRa partner concentration 90 nM)
In short: (§1)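 Antibodies against each partner of ligand-free nuclear receptor dimers (one per run) detected binding on custom Agilent 4×180K protein-binding microarrays after 1 h incubation. The double-stranded probes had 34-nt variable regions carrying direct-repeat seeds, single-nucleotide variants, half-site ablations and random human genomic background sequences. Binding z-scores, from regression-normalized fluorescence, use the random background probes as reference.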

[2] = tested on: LXRa:RXRa (NR concentration 270 nM, RXRa partner concentration 90 nM)
In short: as §1

[3] = tested on: LXRa homodimer (NR concentration 270 nM)
In short: as §1

[4] = tested on: LXRb:RXRa (NR concentration 270 nM, RXRa partner concentration 90 nM)
In short: as §1

[5] = tested on: LXRb homodimer (NR concentration 270 nM)
In short: as §1

[6] = tested on: PPARa:RXRa (NR concentration 270 nM, RXRa partner concentration 90 nM)
In short: as §1

[7] = tested on: PPARg:RXRa (NR concentration 180 nM, RXRa partner concentration 90 nM)
In short: as §1

[8] = tested on: PPARg:RXRa 270nM:90nM, anti-RXR (NR concentration 270 nM, RXRa partner concentration 90 nM)
In short: as §1

[9] = tested on: PPARg:RXRa 30nM:10nM, anti-RXR (NR concentration 30 nM, RXRa partner concentration 10 nM)
In short: as §1

[10] = tested on: PPARg:RXRa 90nM:30nM, anti-RXR (NR concentration 90 nM, RXRa partner concentration 30 nM)
In short: as §1

[11] = tested on: PPARg:RXRa DBDmut IVT, anti-RXR (DBD mutation: RXRa K156A/R161A, NR concentration 270 nM, RXRa partner concentration 90 nM)
In short: as §1

[12] = tested on: PPARg:RXRa IVT, anti-PPARg (NR concentration 270 nM, RXRa partner concentration 90 nM)
In short: as §1

[13] = tested on: PPARg DBDmut:RXRa IVT, anti-PPARg (DBD mutation: PPARg1 K132A/R137A, NR concentration 270 nM, RXRa partner concentration 90 nM)
In short: as §1

[14] = tested on: PPARg DBDmut IVT, anti-PPARg (DBD mutation: PPARg1 K132A/R137A, NR concentration 270 nM)
In short: as §1

[15] = tested on: PPARg homodimer (NR concentration 180 nM)
In short: as §1

[16] = tested on: PXR:RXRa (NR concentration 270 nM, RXRa partner concentration 90 nM)
In short: as §1

[17] = tested on: PXR homodimer (NR concentration 270 nM)
In short: as §1

[18] = tested on: RARa:RXR (NR concentration 270 nM, RXRa partner concentration 90 nM)
In short: as §1

[19] = tested on: RARa homodimer (NR concentration 270 nM)
In short: as §1

[20] = tested on: RARb:RXRa (NR concentration 270 nM, RXRa partner concentration 90 nM)
In short: as §1

Sequence	PBM binding z-score [1]	PBM binding z-score [2]	PBM binding z-score [3]	PBM binding z-score [4]	PBM binding z-score [5]	PBM binding z-score [6]	PBM binding z-score [7]	PBM binding z-score [8]	PBM binding z-score [9]	PBM binding z-score [10]	PBM binding z-score [11]	PBM binding z-score [12]	PBM binding z-score [13]	PBM binding z-score [14]	PBM binding z-score [15]	PBM binding z-score [16]	PBM binding z-score [17]	PBM binding z-score [18]	PBM binding z-score [19]	PBM binding z-score [20]
CCTACTGGGCCATCAGGTCCTTGATATCAACGTT	-0.312	-0.421	-0.282	-0.452	-0.521	0.449	0.742	1.4	-0.0903	0.582	3.89	3.63	0.113	-0.684	0.311	-0.471	-0.404	-0.307	0.115	0.33
TATACAGGGTCCAAGGCCAGAGTACGAATGTCGA	0.36	0.228	0.0779	0.18	1.02	0.314	0.93	0.625	0.686	0.795	-0.0833	0.889	1	0.775	0.44	0.336	0.699	0.0317	0.427	1.2
ATATGTAGGTTACATCCGGGTCCTTCAGGCTATG	0.21	1.72	0.152	0.684	0.758	3.17	5.07	4.1	2	3.63	7.33	7.38	2.34	1.87	0.864	0.482	0.298	0.744	0.322	0.999
ACAGACAGGTGATGAAGGTAACGCAGGCTATCAT	-0.062	-0.206	-0.481	-0.283	-0.516	-0.00302	0.871	0.114	-0.0221	0.00481	-0.0406	0.365	-0.0492	0.0429	-0.243	-0.376	0.103	-0.27	-0.271	0.179
TTAGACAGGTGAAGGTAACTCAGGTACGCAGTCG	0.437	1.75	-0.26	0.818	-0.0711	1.07	0.825	1.33	1.9	1.54	1.15	1.49	1.36	0.841	0.811	0.344	-0.00345	0.387	0.607	0.951
CCTAGTTGGTCAAGATCACACACGCTATAGGTAC	0.117	0.306	0.456	0.468	0.508	0.119	1.18	0.452	0.398	0.0188	1.36	1.04	0.47	1.08	1.14	0.0789	0.685	-0.0472	1.56	1.03
TGTCAAAGTTCAAAGGTAACTTAAGTATCCACAC	7.43	6.57	4.91	5.29	1.88	5.97	9.03	7.64	5.83	7.46	0.229	4.39	1.49	1.25	2.75	5.84	3.49	6.36	1.36	5.23
CGTCCAAGGTCAGGAGGTCAGTGAAAGCGACGTG	6.23	4.55	1.15	3.64	-0.0727	5.43	4.93	5.41	1.89	4.06	2.95	3.93	-0.53	-1.29	5.26	4.65	1.1	6.11	1.5	5.52
CGTCCAAGGTCAATGCTAGGTCAGTTAAAGCATT	6.86	5.46	3.07	4.57	0.641	5.2	3.88	4.44	1.26	3.34	3.07	3.94	0.0858	0.055	4.36	4.89	1.22	5.78	1.02	5.21
TCATATAGGTAAAAGGTGAAGGTCGGTGTGGTAA	1.92	1.85	0.375	2.08	0.359	5.23	9.08	8.43	8.12	8.44	5.58	5.14	1.14	0.439	1.92	2.15	1.34	3.07	1.51	2.28
GCTTACCGGTCAAAGGTTATAGCATGAATAGAAT	4.43	4.56	1.49	3.6	0.218	5.47	8.77	7.56	6.87	8.38	1.07	3.62	1.01	0.383	1.71	3.63	0.0899	5.64	0.15	3.59
TGAATGAGGTTAAAGATCAGGGACCGTGGCGTCG	2.75	2.5	-0.345	1.45	0.253	4.71	5.75	6.16	5.21	6.9	1.93	3.65	0.741	0.491	1.52	1.94	-0.23	2.91	0.149	1.96
TAGCCTAGGCCATGCGGGCCAGTATAGTGTCGGC	-0.771	-1.17	-0.671	-1.47	-1.47	-0.776	-0.313	-1.06	-0.847	-1.18	-0.849	-0.0851	-0.949	-1.38	-1.26	-0.956	-1.02	-0.877	-1.18	0.00206
CAAACTAGTTCACAGAGGTCAAAGTCCGTGCGTA	5.85	6.23	7.12	5.68	2.36	5.3	3.87	5.02	2.33	4.18	2.43	3.25	0.945	0.72	4.3	7.16	14.3	7.22	2.73	4.46
